This note sets out measurements from PubChem BioAssay (NCI).

Each structure is given as a SMILES string. About 83,000 compounds went through this panel and 20% of them were active in at least one assay; those are over-represented in the sample as a whole.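 Single-concentration screen, 48 h exposure, 96-well plates. Endpoint: percent growth. Below 10 = active.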 A number with no mark means an inactive call. Active and inactive are the calls of the source.

Test systems include DU-145 prostate; K-562 leukemia; MALME-3M melanoma; MDA-MB-231 breast; RXF 393 renal; SF-268 CNS; SF-295 CNS; SF-539 CNS; UACC-257 melanoma; M14 melanoma; HCT-15 colon; HT29 colon; SNB-75 CNS; SNB-19 CNS; U251 CNS; PC-3 prostate; SK-MEL-5 melanoma; UACC-62 melanoma; LOX IMVI melanoma; SK-MEL-28 melanoma.
Common to all, as to test: NCI-60 one-dose screen, 48 h (100 = growth as untreated, 0 = no growth, -100 = all killed)
Common to all, as to conditions: 10 µM unless noted

As to `C#CCOc1ccc(C2=NN(CC3CC3)C3N=C(Cl)c4ncn(CC5CC5)c4N23)cc1OCC#C` (stereo not given), the growth with DU-145 prostate was 69%; in the experiment with K-562 leukemia, 48.6%; with MALME-3M melanoma, 83.5%; in the experiment with MDA-MB-231 breast, 87.5%; in the experiment on RXF 393 renal, 51.2%; with SF-268 CNS, 96.8%. The growth in the experiment with SF-295 CNS was 88%; in the experiment on SF-539 CNS, 90%; in the experiment on UACC-257 melanoma, 98.8%; in the experiment on M14 melanoma, 74.3%; in the experiment with HCT-15 colon, 69.5%; in the experiment with HT29 colon it was 84.3%. In addition, the growth in the experiment with SNB-75 CNS is 84.6%; in the experiment with SNB-19 CNS, 98.7%; with U251 CNS it was 70.5%; in the experiment on PC-3 prostate, 63.7%; in the experiment on SK-MEL-5 melanoma, 60.9%; in the experiment with UACC-62 melanoma it was 59.7%. The growth in the experiment on LOX IMVI melanoma is 68.4%; in the experiment with SK-MEL-28 melanoma, 93.6%.

Consider `CC(=O)Nc1ccc2nc3ccc(NC(C)=O)cc3[n+](-c3ccccc3)c2c1`, for which the growth is 117% in the experiment with DU-145 prostate; 57.1% in the experiment on K-562 leukemia; 115% with MALME-3M melanoma; 66.3% in the experiment with MDA-MB-231 breast; 101% in the experiment with RXF 393 renal; 97.5% in the experiment with SF-268 CNS. The growth with SF-295 CNS was 121%; in the experiment on SF-539 CNS it was 89.3%; with UACC-257 melanoma, 94.5%; with M14 melanoma it was 107%; in the experiment on HCT-15 colon, 104%; with HT29 colon, 115%. For the same molecule, the growth is 82.2% with SNB-75 CNS; 94.2% in the experiment on SNB-19 CNS; 109% in the experiment on U251 CNS; 104% in the experiment on PC-3 prostate; 96.3% in the experiment on SK-MEL-5 melanoma; 103% in the experiment with UACC-62 melanoma. The values for the growth in the experiment with LOX IMVI melanoma and with SK-MEL-28 melanoma were 96.8% and 166%, respectively.

As to `COc1ccc2nc3cc(Cl)ccc3c(Nc3ccc(O)cc3)c2c1`, the growth with DU-145 prostate was 48.4%; with K-562 leukemia it was 54.8%; in the experiment with MALME-3M melanoma, 83.5%; in the experiment on MDA-MB-231 breast, 84.4%; in the experiment with RXF 393 renal, 83.2%; with SF-268 CNS, 72.8%. Moreover, the growth in the experiment with SF-295 CNS was 84.9%; in the experiment with SF-539 CNS, 80.8%; in the experiment on UACC-257 melanoma it was 102%; with M14 melanoma, 94.8%; in the experiment on HCT-15 colon, 52.9%; in the experiment on HT29 colon, 57.9%. Moreover, the growth in the experiment on SNB-75 CNS was 89.6%; in the experiment on SNB-19 CNS, 81.9%; in the experiment on U251 CNS, 70.5%; in the experiment on PC-3 prostate it was 89.2%; in the experiment with SK-MEL-5 melanoma, 88.6%; with UACC-62 melanoma, 80.4%. Moreover, the growth with LOX IMVI melanoma is 43.5%; with SK-MEL-28 melanoma, 107%.

As for `COC(=O)c1c(C)[nH]c(/C=C2\N=C(c3ccc[nH]3)C=C2OC)c1C`, the growth in the experiment with DU-145 prostate was 9.5% (active); in the experiment with K-562 leukemia it was 4.3% (active); in the experiment with MALME-3M melanoma, -69.3% (active); in the experiment on MDA-MB-231 breast, -40.2% (active); with RXF 393 renal it was -33.9% (active); in the experiment on SF-268 CNS, 18.3%. The growth in the experiment with SF-295 CNS was -56.7% (active); in the experiment on SF-539 CNS, -59.7% (active); with UACC-257 melanoma, -49% (active); with M14 melanoma, -24% (active); in the experiment with HCT-15 colon, 0.837% (active); with HT29 colon, -13.8% (active). Besides, the growth in the experiment on SNB-75 CNS is -23.3% (active); in the experiment with SNB-19 CNS, 30.5%; in the experiment on U251 CNS it was -27.9% (active); with PC-3 prostate, 9.06% (active); in the experiment with SK-MEL-5 melanoma it was -99.7% (active); in the experiment with UACC-62 melanoma it was -62.8% (active). Also, the growth in the experiment on LOX IMVI melanoma is -56.8% (active); in the experiment on SK-MEL-28 melanoma, -27.8% (active).

As for `Cc1ccc(-c2cn(C/C=C3\C=CN(S(=O)(=O)c4ccccc4)CC3)nn2)cc1`, the growth in the experiment on DU-145 prostate is 118%; in the experiment on K-562 leukemia, 89.5%; in the experiment on MALME-3M melanoma it was 104%; in the experiment on MDA-MB-231 breast, 97.5%; with RXF 393 renal, 123%; in the experiment on SF-268 CNS it was 99.3%. Moreover, the growth was 99.3% in the experiment with SF-295 CNS; 100% in the experiment with SF-539 CNS; 106% in the experiment with UACC-257 melanoma; 92.5% in the experiment on M14 melanoma; 95.6% in the experiment with HCT-15 colon; 124% in the experiment with HT29 colon. Also, the growth with SNB-75 CNS is 82.1%; in the experiment on SNB-19 CNS, 93%; in the experiment with U251 CNS, 108%; in the experiment on PC-3 prostate, 97.1%; in the experiment on SK-MEL-5 melanoma, 97%; in the experiment with UACC-62 melanoma, 64%. Besides, the growth in the experiment on LOX IMVI melanoma is 97.8%; in the experiment with SK-MEL-28 melanoma, 101%.

With `O=C(Nc1ccc(F)cc1)c1ccccc1`, the growth in the experiment with DU-145 prostate is 104%; in the experiment on K-562 leukemia, 103%; in the experiment on MALME-3M melanoma, 98.8%; in the experiment with MDA-MB-231 breast it was 105%; in the experiment with RXF 393 renal it was 116%; in the experiment with SF-268 CNS it was 105%. For the same molecule, the growth is 93.4% in the experiment with SF-295 CNS; 99.3% in the experiment on SF-539 CNS; 107% in the experiment with UACC-257 melanoma; 106% in the experiment on M14 melanoma; 96.6% with HCT-15 colon; 114% in the experiment with HT29 colon. The growth in the experiment with SNB-75 CNS was 106%; in the experiment with SNB-19 CNS, 101%; in the experiment with U251 CNS, 102%; in the experiment with PC-3 prostate it was 108%; in the experiment on SK-MEL-5 melanoma, 101%; in the experiment with UACC-62 melanoma, 90.8%. The results for the growth in the experiment on LOX IMVI melanoma and in the experiment on SK-MEL-28 melanoma were 105% and 101%, respectively.

As for `CCOC(=O)C(C(C)=O)c1nc2sc3cc(Cl)c(Cl)cc3n2c(=O)c1C#N` (stereo not given), the growth is 109% in the experiment with DU-145 prostate; 92% in the experiment with K-562 leukemia; 95.5% with MALME-3M melanoma; 87.2% in the experiment with MDA-MB-231 breast; 179% in the experiment with RXF 393 renal; 103% in the experiment with SF-268 CNS. Besides, the growth with SF-295 CNS was 103%; with SF-539 CNS it was 86.2%; in the experiment on UACC-257 melanoma, 118%; in the experiment with M14 melanoma, 104%; with HCT-15 colon it was 109%; with HT29 colon it was 107%. Further, the growth with SNB-75 CNS is 73%; in the experiment on SNB-19 CNS it was 93%; with U251 CNS, 111%; in the experiment with PC-3 prostate, 83.9%; in the experiment with SK-MEL-5 melanoma, 74.3%; in the experiment with UACC-62 melanoma, 85.8%. Further, the growth was 98.1% in the experiment with LOX IMVI melanoma and 125% in the experiment with SK-MEL-28 melanoma.

On to `O=C(N/N=C/c1c(Cl)cccc1Cl)c1cccc(Nc2ccnc(C(F)(F)F)c2)c1`, for which the growth in the experiment with DU-145 prostate was 120%; in the experiment with K-562 leukemia it was 104%; in the experiment with MALME-3M melanoma it was 113%; in the experiment with MDA-MB-231 breast, 76.8%; in the experiment on RXF 393 renal it was 111%; in the experiment with SF-268 CNS, 125%. Besides, the growth with SF-295 CNS is 90.3%; with SF-539 CNS, 92.9%; in the experiment with UACC-257 melanoma, 102%; with M14 melanoma, 80.8%; in the experiment on HCT-15 colon, 78.5%; in the experiment with HT29 colon, 96.7%. In addition, the growth was 93.7% in the experiment on SNB-75 CNS; 85.7% in the experiment on SNB-19 CNS; 89.6% with U251 CNS; 77% with PC-3 prostate; 54.6% with SK-MEL-5 melanoma; 72.5% in the experiment on UACC-62 melanoma. Moreover, the figures for the growth in the experiment on LOX IMVI melanoma and with SK-MEL-28 melanoma were 83.7% and 99.3%, respectively.
